Screening results deposited in PubChem BioAssay by several laboratories.
Rows were chosen to be rich in hits. Some 1.6% of all compounds tested hit in one or more screens of this group.
V-ATPase pHluor: yeast V-ATPase proton transport regulation by pHLuorin. S. cerevisiae, pHLuorin cytosolic pH fluorescence. response, % at 10 µM. 350,000 tested, 0.37% active. AID 504577; in the data active means response mostly above about 7.3%, no sharp cut-off; inactive means mostly below about 5.4%; further: actives read high
NALP1 yeast inh: NALP1 inhibition | S. cerevisiae NALP1/ASC/caspase-1 growth, X-gal OD620, 72 h | 280,000 tested, 0.61% active | AID 2071 | inhibition, % at 10 µM; in the data active means inhibition mostly above about 24%, no sharp cut-off; inactive means mostly below about 32%
Rce1 inhib: inhibitors of yeast Ras-converting enzyme; 290,000 tested, 0.27% active; AID 2563; yeast membranes, quenched prenylated peptide cleavage fluorescence; calls only; Q03530;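 active means fall in fluorescence gain of 50% or more versus controls, with final raw signal at or below 3038400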;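 further: plate controls were neutral control wells for no effect and wells lacking membranes for full effect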
Target sequence (Q03530 whole entry, looked up): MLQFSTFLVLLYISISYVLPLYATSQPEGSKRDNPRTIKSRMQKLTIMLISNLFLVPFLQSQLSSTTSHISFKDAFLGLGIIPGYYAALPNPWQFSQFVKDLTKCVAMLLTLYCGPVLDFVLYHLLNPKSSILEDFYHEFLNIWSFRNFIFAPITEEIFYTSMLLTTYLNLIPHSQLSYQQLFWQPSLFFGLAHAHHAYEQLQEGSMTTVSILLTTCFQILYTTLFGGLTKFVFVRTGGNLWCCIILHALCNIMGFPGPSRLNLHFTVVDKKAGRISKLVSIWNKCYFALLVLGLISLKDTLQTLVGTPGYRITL
CR mimetic SO: yeast age-related superoxide inhibition as caloric restriction mimetic; S. cerevisiae aged cells, superoxide DHE fluorescence; active compounds read low; superoxide response (% of plate mean), % at 10 µM; 330,000 tested, 0.18% active;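 active means superoxide response under a set limit, about three screen SD below normal, cut at about 65% in these data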;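 further: yeast aged for seven days with compound at 30 °C before DHE staining; 100% = average MFI of all compound-treated wells on the plate with controls excluded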
PERK inhibitor: human PERK inhibition, primary cell-based screen; Q9NZJ5; CHO PERK-DD fusion, SEAP luminescence translation reporter; inhibition, % at 5.6 µM; 220,000 tested, 0.17% active; AID 1416;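 active means inhibition above the mean inhibition of all tested compounds plus 3 SD, set separately per screening campaign, cut at about 2.9% in these data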;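 further: PERK kinase domain activated by AP20187 dimerizer at 100 nM; 0% = DMSO with dimerizer and 100% = rapamycin at 8.4 µM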
NLRP3 yeast inh: inhibitors of NALP3 inflammasome in yeast; Yeast reconstituted NLRP3/ASC/caspase-1, beta-gal luminescence, 24 h; inhibition, % at 10 µM; 330,000 tested, 0.39% active; AID 2825;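 active means inhibition of 50% or more; inactive means inhibition below 50%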;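 further: plate controls were induced DMSO wells for no effect and uninduced yeast grown without galactose for full effect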
VATPase regulator: yeast V-ATPase proton transport regulation. shares compounds with V-ATPase pHluor. response, % at 10 µM. 980 tested, 2% active. S. cerevisiae pHLuorin cytosolic pH; in the data active means response above about 24%;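 further: plate controls were vehicle wells for no effect and positive control wells for full effect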
Active calls of the source: *; i = inactive; x = not tested or not shown.

SMILES	V-ATPase pHluor	NALP1 yeast inh	Rce1 inhib	CR mimetic SO	PERK inhibitor	NLRP3 yeast inh	VATPase regulator
CCOC(=O)c1c(C)c(-c2ccccc2)n(CC(=O)NCCCN(CC)CC)c1C	15*	6	i	94	0	4	0
O=S(=O)(O)c1cc(O)ccc1O	15*	x	x	102	x	4	-2
COc1ccc(CC(=O)OC(C)C(=O)c2ccc(C)cc2)cc1 (stereo unspecified)	8.3*	7	i	106	x	1	-3
COC1CCC2(C)C(=CCC3C4CC(O)CC4(C)CCC32)C1 (stereo unspecified)	-1	x	x	x	x	x	x
COc1ccc(N=C2S/C(=C\c3ccc(Cl)c([N+](=O)[O-])c3)C(=O)N2CCN(C)C)cc1	0	41	i	100	x	27	x
C/C(NCCc1ccccc1)=C1/CCOC1=O	3	x	x	x	x	x	x
COc1ccc(/C=C/C(=O)c2ccc(O)cc2)cc1	9.3*	2	i	87	1	33	5
C[C@H]1CN([C@@H](C)CO)C(=O)CCCn2cc(nn2)CO[C@@H]1CN(C)C(=O)CCC(F)(F)F	-1	x	x	x	x	x	x
O=C(Cc1cccc(NC(=O)C2CCCN(C(=O)CCc3ccccc3)C2)c1)Nc1ccc(C(=O)N2CCCCC2)cc1 (stereo unspecified)	0	x	x	x	x	x	x
O=C(O)CCCC(=O)N1CCCC1	12*	2	i	102	0	17	-2
Cc1cccc(-c2cc3nc(C)cc(C)n3n2)c1	1	1	i	109	0	42	x
CN1C(=O)C(C)(C)c2cc(S(=O)(=O)NCCc3ccc(Cl)cc3)ccc21	-2	13	i	104	x	0	x
CCOC(=O)Cn1c(=O)c(-c2cc(Br)ccc2N)nc2ccccc21	31*	x	i	101	1	16	17
Cc1ccc(/C=N/NC(=O)c2nnn(-c3nonc3N)c2CSc2ccccc2)cc1	-1	4	i	81	0	8	x
O=C(Nc1ccc(Oc2ccccc2)nc1)C1CCN(Cc2ccco2)CC1	8.7*	10	i	91	x	7	1
Oc1c(Br)cc(Br)cc1/C=N/NC(=S)N[C@H]1CC2C=CC1C2 (stereo partly specified)	-2	9	i	98	1	13	x
Cc1ccc(C)c(N2N=C(C(=O)OCc3nnc(-c4ccccc4Br)o3)CCC2=O)c1	3	x	x	x	x	x	x
O=C(CCCC(=O)c1ccc(F)cc1)c1ccc(F)cc1	8	33	i	84	x	-13	1
COc1cc(/C=C2/SC(=S)N(CC(=O)NNC(=O)c3ccc(F)cc3)C2=O)cc(OC)c1OC	1	x	x	x	x	x	x
Cc1cc(C)c(NC(=O)CSc2nc3ccc(N4C(=O)c5ccccc5C4=O)cc3s2)c(C)c1	9.0*	-10	i	116	2	16	-47
COC(C[C@@H](O)C[C@H](O)COCc1ccccc1)OC	31*	x	i	x	x	21	-1
O=C(c1ccc([N+](=O)[O-])cc1Cl)N1CCN(Cc2ccccc2)CC1	0	x	x	x	x	x	x
COc1cccc(/C=c2\s/c(=C/C(=O)c3ccc(C)cc3)[nH]c2=O)c1OC	8.0*	45	i	90	-1	21	-54
CCS(=O)c1scc(-c2ccc(Cl)cc2)c1C#N (stereo unspecified)	9.0*	5	i	104	1	24	0
O=C(CSc1nc2ccccc2c(=O)n1NC(=O)Cc1ccccc1)NCc1ccccc1	15*	-3	i	111	0	-2	2
SMILES	V-ATPase pHluor	NALP1 yeast inh	Rce1 inhib	CR mimetic SO	PERK inhibitor	NLRP3 yeast inh	VATPase regulator
COc1ccc2c(c1)C(c1ccc(C)o1)=NNC(c1cccnc1)=N2	8.6*	19	i	104	0	-3	6
C[C@@H](C(=O)N1CCN(Cc2ccc3c(c2)OCO3)CC1)n1nnc2ccccc2c1=O	24*	3	i	109	x	-3	2
COc1cccc(C(N)=O)c1	11*	x	i	83	x	7	0
CCNC(=O)COc1cccc(C(=O)NCc2ccccc2)c1	1	24	i	100	0	17	x
Cc1ccccc1NC(=O)CSc1nnc2ccc(-c3cccnc3)nn12	10*	x	i	104	x	7	5
O=C(Cn1ncc2ccccc2c1=O)Nc1cccc(C(F)(F)F)c1	-1	x	x	x	x	x	x
COc1ccc(N(CC(=O)NCCC2=CCCCC2)S(=O)(=O)c2ccccc2)cc1OC	14*	7	i	104	0	17	-1
Cn1c(SCC(=O)NC2(C#N)CCCCC2)nnc1-c1cccnc1	9.3*	15	i	84	x	8	1
c1coc(-c2nnc(-c3cccs3)o2)c1	-1	7	x	114	1	15	x
COc1cccc(-c2ncc3ccccn23)c1	1	4	i	90	-1	15	x
OC(CN1CCN(c2ccccc2)CC1)Cn1c2ccccc2c2ccccc21 (stereo unspecified)	2	10	i	93	0	24	x
CCOc1ccc(NC(=O)N2CCc3ccccc3C2)cc1	10	-3	i	93	x	23	x
O=C(COc1coc(CN2CCCc3ccccc32)cc1=O)Nc1ccc([N+](=O)[O-])cc1	7.4*	x	i	109	x	19	0
O=C1CN2C(=Nc3ccc(Br)cc3C2c2ccccc2)CCN1 (stereo unspecified)	1	2	i	99	-1	5	x
Cc1noc(C)c1NC(=O)N(C)C[C@@H]1Oc2cc(Br)ccc2S(=O)(=O)N([C@H](C)CO)C[C@@H]1C	1	x	x	x	x	x	x
CN(C)c1ccnc(Oc2ccccc2)c1C#N	-3	1	x	x	0	x	x
COC(=O)c1c(N2C(=O)CC(Sc3ccccc3C(=O)O)C2=O)sc2c1CCCC2 (stereo unspecified)	1	-2	i	85	0	1	x
CCCCCn1nc(C(=O)N(CC(C)C)c2c(N)n(CCCC)c(=O)[nH]c2=O)c2ccccc2c1=O	22*	x	i	89	x	1	0
COc1ccccc1CN1CC(C(=O)NCCCc2ccc(F)cc2)CCC1=O (stereo unspecified)	13*	11	i	93	x	16	0
COCCn1c(=S)[nH]c2cc(C(=O)NC3CCCCC3C)ccc2c1=O (stereo unspecified)	0	x	x	x	x	x	x
Cc1cccc(CN2CCC(n3nccc3NC(=O)CCCc3ccccc3)CC2)c1	5	x	x	x	x	x	x
CCOCC(=O)N1CCN(Cc2ccc3c(c2)OCO3)CC1	9.3*	-6	i	100	x	2	0
CCn1c(SCC(=O)Nc2nc3ccccc3s2)nnc1-c1ccc(Br)cc1	15*	6	i	94	0	-5	1
O=C1/C(=C/c2ccco2)CCc2ccccc21	1	38	i	100	0	1	x
O=C(Nc1ccc(-c2nc3cc(NC(=O)c4cccs4)ccc3o2)cc1)c1cccs1	-1	12	i	110	1	37	x
